Here are results for 40 compounds from PubChem BioAssay (NCATS).

Inconclusive results are not listed. A number with no mark means an inactive call. Activity calls are given as the source filed them. The call rests on the fitted dose curve.
Potency means the concentration at half of the fitted maximal effect.

A short description of this experiment: Cell Viability - BJ (AID 421).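 Further: cells exposed to compound for 40 hours at 37 °C before readout.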 The settings on record: BJ fibroblast viability, qHTS. An excerpt: NIH Chemical Genomics Center [NCGC]
NIH Molecular Libraries Screening Centers Network [MLSCN]
National Institutes of Environmental Health Sciences [NIEHS]
National Toxicology Program [NTP]
We have developed a 1536-well cell-based assay for quantitative high throughput screening (qHTS) against a number of cell lines to determine in vitro cytotoxicity of small molecules. This particular assay uses the BJ cell line from ATCC which is derived from normal human foreskin fibroblasts.
NCGC Assay Protocol Summary:
The CellTiter-Glo luminescent cell viability assay (Promega) is a homogeneous method to measure the number of viable cells in culture. The end point readout of this assay is based on quantitation of intracellular ATP, an indicator of metabolic activity, using the luciferase reaction. Luciferase catalyzes the oxidation of beetle Luciferin to oxyluciferin and light in the presence of ATP. The luminescent signal is proportional to amount of ATP present.
Using the CellTiter-Glo luminescent cell viability assay, the amount of cellular ATP was measured in the BJ cell line with complete culture medium following compound treatment for 40 hours. The assay was performed in opaque white Kalypsys 1536-well plates. In the screen, tamoxifen and doxorubicin were used as positive controls. Library compounds were measured for their ability to cause acute toxicity in the cell line, as reflected by a decrease in intracellular ATP levels, in a concentration-dependent manner. Data were normalized to the controls for basal activity (DMSO only) and 100% inhibition (100 uM tamoxifen). AC50 values were determined from concentration-response data modeled with the standard Hill equation.
qHTS protocol fo CellTiter Glo BJ cellular assay
[Step] [Parameter] [Value] [Description]
1. Reagent; 5 uL; 1500 BJ cells/well
2. Time; 5 hr; 37 °C incubation
4. Controls; 23 nL; Tamoxifen 0.34 uM to 100 uM & Doxorubicin 0.02 nM to 100 uM
5. Time; 40 hr; 37 °C incubation
6. Reagent; 5 uL; CellTiter Glo reagent
7. Time; 20 min; Room Temperature
8. Detection; Luminescence; Viewlux plate reader
Keywords: cell viability, cytotoxicity, BJ cell line, luminescence, NTPHTS, NTPHTS_NCGC, NIEHS, EPA, DSSTox, MLSMR, MLSCN, NIH Roadmap, qHTS, NCGC
A general note: qHTS replaces the single test concentration by a dilution series.
As to `CC12CCC(CC1=O)C2(C)C` (stereo not given), the Potency was more than 92 µM. For `S=C1NC=NC2N=CNC12` (stereo not given) the value was 0.22 µM (active).

As to `O=C(/C=C/c1ccc(O)c(O)c1)O[C@@H](C(=O)O)[C@@H](OC(=O)/C=C/c1ccc(O)c(O)c1)C(=O)O`, the Potency was more than 92 µM. `COc1ccc2nc(N)sc2c1`: the Potency was more than 92 µM. The figure for `O=C(O)CC(C(=O)O)C(CC(=O)O)C(=O)O` (stereo not given) is more than 92 µM; for `COc1ccc(/C=C/c2cc(OC)cc(=O)o2)cc1` it is more than 92 µM; for `C=Cc1ccccc1Cl` it is more than 92 µM. As to `O[C@@H]([C@H](O)[C@@H](O)CBr)[C@@H](O)CBr`, the Potency is more than 92 µM. The figure for `Cc1cccc([N+](=O)[O-])c1C` is more than 92 µM. The figure for `C[C@H](CCC(=O)O)[C@H]1CC[C@H]2[C@@H]3CC[C@@H]4C[C@H](O)CC[C@]4(C)[C@H]3CC[C@]12C` is more than 92 µM. With `Nc1ccc(Cl)cc1Cl`, the Potency was more than 92 µM. The figure for `CCCN(CCC)C(=O)SCC` is more than 92 µM; for `Cc1ccc(N)c([N+](=O)[O-])c1` it is more than 92 µM; for `O=S(=O)(O)c1ccccc1` it is more than 92 µM. For `C=C(C)C1CC=C(C)C(O)C1` (stereo not given) the value was more than 92 µM; for `CCCCCCCCO`, more than 92 µM; for `O=C1c2ccccc2C(=O)C1c1ccc2ccccc2n1`, 33.1 µM (active). The figure for `CN(C)CCCCCCN(C)C` is more than 92 µM; for `Cc1ccc([N+](=O)[O-])cc1N` it is more than 92 µM. Consider `C=CC(=C)CCC=C(C)C`, for which the Potency was more than 92 µM. The figure for `O=C(O)c1ccccc1` is more than 92 µM; for `Clc1cc(Cl)c(Cl)c(Cl)c1Cl` it is more than 92 µM; for `CC(C)=CCCC(C)CCO` (stereo not given) it is more than 92 µM. On to `CCCCC(CC)CN` (stereo not given), for which the Potency is more than 92 µM. For `COc1c2ccoc2cc2oc(=O)ccc12` the value was more than 92 µM. The figure for `CCO[Si](CCCN)(OCC)OCC` is more than 92 µM.

Take `NC1=NC(S)C2N=CN=C2N1` (stereo not given): the Potency is 0.218 µM (active).

`c1ccccc1`: the Potency was more than 92 µM. Turning to `c1ccc2c(c1)c1cccc3ccc4cccc2c4c31`, the Potency was more than 92 µM. For `COC(=O)CCCCC(=O)OC`, the Potency is more than 92 µM.

Regarding `CC(=O)OC/C=C(\C)CCC=C(C)C`, the Potency is more than 92 µM. For `C=CCc1ccc(OC)c(OC)c1` the value was more than 92 µM. The figure for `CCC(C)c1ccccc1O` (stereo not given) is more than 92 µM; for `ClCCCl` it is more than 92 µM. On to `C/C=C\c1ccc(OC)cc1`, for which the Potency is more than 92 µM.

Regarding `CC1=CC(C)(C)Nc2ccccc21`, the Potency is more than 92 µM. The figure for `COCC(=O)O` is more than 92 µM. For `c1ccc2scnc2c1` the value was more than 92 µM. For `Nc1ccc(S(=O)(=O)O)cc1` the value was more than 92 µM. Turning to `COc1cc(/C=C/c2ccccc2)oc(=O)c1`, the Potency is more than 92 µM.
